The values below come from the supplement of paper PMC9694430.

Common to all, as to test: thermal shift delta Tm vs DMSO control; higher = stronger stabilization (binding)
Holding throughout (conditions): 12.5 µM; protein concentration 2 µM

In one test the test system is LOC_OS01G57100-cb003. The procedure, abridged:
(§1)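 Heating from 25°C to 95°C at 0.05°C/s, fluorescence was recorded for 19.5 μl wells of 2 μM E. coli-expressed, purified rice kinase domain in 100 mM potassium phosphate pH 7.5, 150 mM NaCl, 10% glycerol and 5 × SYPRO Orange with compound in DMSO. Boltzmann fits gave melting temperatures for this differential scanning fluorimetry assay. The shift reported is the mean of three replicates against the DMSO-only protein.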

In a further test the test system is LOC_OS01G60330-cb001. The procedure, abridged: as §1
In a further test the test system is LOC_OS01G60700-cb002. The procedure, abridged:
as §1

The test system of a further test is LOC_OS01G63280-cb003. The procedure, abridged:
as §1

The next test deals with LOC_OS01G67340-cb003. The procedure, abridged: as §1
For another test, the system named is LOC_OS01G70970-cb002. The procedure, abridged: as §1
The subject of the next test is LOC_OS02G07810-cb001. The procedure, abridged:
as §1

The test system of the next test is LOC_OS02G08530-cb003. The procedure, abridged:
as §1

Another test has as its system LOC_OS02G14120-cb001. The procedure, abridged: as §1
In another test the test system is LOC_OS02G17970-cb001. The procedure, abridged:
as §1

In another test the test system is LOC_OS02G45750-cb003. The procedure, abridged: as §1
For a further test, the system named is LOC_OS02G54510-cb004. The procedure, abridged:
as §1

A further test concerns LOC_OS03G04050-cb001. The procedure, abridged: as §1
In the next test the test system is LOC_OS03G12390-cb001. The procedure, abridged: as §1
The subject of a further test is LOC_OS03G27990-cb004. The procedure, abridged: as §1
For the next test, the system named is LOC_OS03G50450-cb001. The procedure, abridged: as §1
For a further test, the system named is LOC_OS03G50810-cb003. The procedure, abridged:
as §1

The next test deals with LOC_OS04G35114-cb001. The procedure, abridged: as §1
A further test concerns T1, LOC_OS04G38480-cb003.
T1 sequence (whole entry): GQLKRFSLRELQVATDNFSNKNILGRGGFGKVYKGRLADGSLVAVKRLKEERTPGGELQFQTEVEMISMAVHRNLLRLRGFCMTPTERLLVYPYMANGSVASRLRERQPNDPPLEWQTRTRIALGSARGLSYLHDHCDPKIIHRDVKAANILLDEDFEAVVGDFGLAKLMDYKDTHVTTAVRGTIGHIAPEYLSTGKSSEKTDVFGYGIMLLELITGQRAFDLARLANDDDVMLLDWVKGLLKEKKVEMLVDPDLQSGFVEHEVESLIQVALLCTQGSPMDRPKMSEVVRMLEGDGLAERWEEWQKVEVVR
The procedure, abridged:
as §1

In the next test the test system is T2, LOC_OS04G41100-cb001.
T2 sequence (whole entry): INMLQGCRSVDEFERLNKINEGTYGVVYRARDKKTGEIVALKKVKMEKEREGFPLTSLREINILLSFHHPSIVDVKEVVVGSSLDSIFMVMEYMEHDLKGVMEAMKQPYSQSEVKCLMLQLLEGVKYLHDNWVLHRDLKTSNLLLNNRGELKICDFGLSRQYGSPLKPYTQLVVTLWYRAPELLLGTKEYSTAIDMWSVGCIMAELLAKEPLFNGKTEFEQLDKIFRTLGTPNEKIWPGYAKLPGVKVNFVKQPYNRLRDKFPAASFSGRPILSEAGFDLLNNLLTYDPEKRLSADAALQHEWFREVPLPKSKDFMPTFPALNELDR
The procedure, abridged: as §1
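Also: purified Escherichia coli-expressed rice kinase domain construct.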

`CC(C)n1nc(-c2cc3cc(O)ccc3[nH]2)c2c(N)ncnc21` [Torkinib (PP242)]: the “thermal shift delta Tm” value in the test with LOC_OS01G57100-cb003 was 0.56 °C; in the test with LOC_OS01G60330-cb001, 1.53 °C; in the test with LOC_OS01G60700-cb002 it was 1.1 °C; in the test with LOC_OS01G63280-cb003 it was 3.14 °C; in the test with LOC_OS01G67340-cb003 it was 1.04 °C; with LOC_OS01G70970-cb002, 0.66 °C. Further, the “thermal shift delta Tm” value worked out at 0.64 °C in the test on LOC_OS02G07810-cb001; 0.63 °C in the test on LOC_OS02G08530-cb003; 0.74 °C in the test on LOC_OS02G14120-cb001; 0.57 °C in the test with LOC_OS02G17970-cb001; 1.42 °C with LOC_OS02G45750-cb003; 0.85 °C in the test on LOC_OS02G54510-cb004. The “thermal shift delta Tm” value in the test with LOC_OS03G04050-cb001 came out at 0.29 °C; in the test on LOC_OS03G12390-cb001, 2.95 °C; with LOC_OS03G27990-cb004 it was 0.64 °C; in the test with LOC_OS03G50450-cb001 it was 0.48 °C; in the test with LOC_OS03G50810-cb003, 0.71 °C; with LOC_OS04G35114-cb001, 5.09 °C. In addition, the “thermal shift delta Tm” value in the test on LOC_OS04G38480-cb003 amounted to 1.25 °C; in the test on LOC_OS04G41100-cb001, 0.2 °C.

As to `CN1CCC(COc2cnc(-c3cccc(Cn4nc(-c5cccc(C#N)c5)ccc4=O)c3)nc2)CC1`, the “thermal shift delta Tm” value in the test with LOC_OS01G57100-cb003 was 0.71 °C; in the test with LOC_OS01G60330-cb001, 0.27 °C; with LOC_OS01G60700-cb002, 0.62 °C; in the test on LOC_OS01G63280-cb003, -0.13 °C; with LOC_OS01G67340-cb003 it was -0.02 °C; in the test with LOC_OS01G70970-cb002, 0.15 °C. In addition, the “thermal shift delta Tm” value in the test with LOC_OS02G07810-cb001 was 0.34 °C; with LOC_OS02G08530-cb003 it was 0.12 °C; in the test on LOC_OS02G14120-cb001, 0.1 °C; in the test on LOC_OS02G17970-cb001, 0.24 °C; with LOC_OS02G45750-cb003, -0.03 °C; in the test on LOC_OS02G54510-cb004, -0.06 °C. Besides, the “thermal shift delta Tm” value in the test with LOC_OS03G04050-cb001 is 0.23 °C; with LOC_OS03G12390-cb001 it was -0.02 °C; in the test on LOC_OS03G27990-cb004, 0.03 °C; with LOC_OS03G50450-cb001 it was 0.11 °C; in the test with LOC_OS03G50810-cb003, 0.09 °C; in the test on LOC_OS04G35114-cb001, 1.33 °C. Moreover, the “thermal shift delta Tm” value is 0.26 °C in the test with LOC_OS04G38480-cb003 and 0.35 °C in the test on LOC_OS04G41100-cb001.

For the compound `Nc1nc(N)c(N=O)c(OCC2CCCCC2)n1`, the “thermal shift delta Tm” value in the test with LOC_OS01G57100-cb003 came to 1.14 °C; with LOC_OS01G60330-cb001, 2.6 °C; with LOC_OS01G60700-cb002, 1.46 °C; in the test on LOC_OS01G63280-cb003, 0.91 °C; with LOC_OS01G67340-cb003, 0.46 °C; in the test on LOC_OS01G70970-cb002 it was 1.27 °C. For the same compound, the “thermal shift delta Tm” value in the test on LOC_OS02G07810-cb001 is 0.51 °C; in the test on LOC_OS02G08530-cb003 it was 0.99 °C; in the test on LOC_OS02G14120-cb001, 2.99 °C; with LOC_OS02G17970-cb001, 0.61 °C; in the test on LOC_OS02G45750-cb003, 0.64 °C; with LOC_OS02G54510-cb004 it was 0.21 °C. The “thermal shift delta Tm” value in the test with LOC_OS03G04050-cb001 came to 0.46 °C; with LOC_OS03G12390-cb001, 3.99 °C; with LOC_OS03G27990-cb004, 2.79 °C; in the test with LOC_OS03G50450-cb001, 0.35 °C; with LOC_OS03G50810-cb003 it was 0.92 °C; in the test with LOC_OS04G35114-cb001, 1.13 °C. Also, the “thermal shift delta Tm” value in the test with LOC_OS04G38480-cb003 is 1.28 °C; in the test with LOC_OS04G41100-cb001 it was 0.59 °C.
